Laboratory results taken from PubChem BioAssay (NCATS).
Values joined by “and” are separate entries in the source; they are usually repeats but may differ in a detail not shown here. Identical values can stand only once. Records with an inconclusive call do not appear. Active and inactive are the calls of the source. Unless noted, the call rests on the fitted dose curve; in most records, active means well fitted curve in either direction with a large enough effect (not every such curve was filed as active); inconclusive means small, poorly fitted or top-dose-only effect, or another doubt; inactive means flat fitted curve, though single readings scatter.

Tests used:
[1] = target: Mitogen-activated protein kinase 10 (Mus musculus) (UniProt Q61831); experiment: JNK3 AlphaScreen Assay (AID 530);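 further: kinase came from lysate of stimulated human HepG2 cells; signal reports phosphorylation of biotinylated GST-cJun 1-79 at Ser73 with 10 µM ATP; on the % scale 0 is the no-effect control and ±100 the full control effect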
Summary of the method: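 Activity was read by AlphaScreen after JNK3-containing HepG2 lysate (cytokine pre-activated) phosphorylated biotinylated GST-cJun with 10 uM ATP at room temperature. Phospho-Ser73 cJun antibody with Protein-A acceptor beads provided detection.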

[2] = target: Cytochrome P450 3A4 (Homo sapiens) (UniProt P08684); experiment: qHTS Assay for Inhibitors and Substrates of Cytochrome P450 3A4 (AID 884; active means well fitted curve in the direction sought with a large enough effect; an effect the other way counts as inactive or inconclusive; further: nearly all actives have a fitted effect of over 50% in size; further: potency means the concentration at half of the fitted maximal effect)
Summary of the method: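 Luminescent readout of luciferin produced by CYP3A4 (20 nM) dealkylation of Luciferin-PPXE, 25 uM (its KM). NADPH-driven reaction ran 60 min at RT after 10 min compound preincubation; data scaled to 57 uM ketoconazole as 100% inhibition.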

[3] = Confirmation and Secondary Assay for Modulators of Hemoglobin Beta Chain Splicing at IVS2 654 locus (AID 910; active means well fitted curve in the direction sought with a large enough effect; an effect the other way counts as inactive or inconclusive;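 further: HeLa cells stably carrying EGFP split by mutant beta-globin IVS2-654 intron; % of control where 0% means no effect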)
Summary of the method: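 HeLa cells stably expressing EGFP interrupted by β-globin IVS2-654 intron, seeded overnight in Opti-MEM/2% FCS, then treated 2 days at 37 °C. Restored splicing read as total peak GFP intensity per well by laser scanning cytometry (488 nm excitation, 500–520 nm emission); 500 nM antisense PNA as control.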

[4] = Confirmation and Secondary Assay for Modulators of Hemoglobin Beta Chain Splicing at IVS2 705 locus (AID 930; active means well fitted curve in the direction sought with a large enough effect; an effect the other way counts as inactive or inconclusive;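 further: HeLa cells stably expressing the EGFP-705 splicing reporter; GFP fluorescence per well restored by corrected splicing of the IVS2-705 intron in EGFP; % of control where 0% means no effect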)
Summary of the method: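 Splice-correction reporter: EGFP cDNA split by beta-globin intron 2 bearing the 705 mutation, stably in HeLa. Compound incubation 2 days, 37C; fluorescent objects 5-250 µm summed per well.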

[5] = qHTS Assay for Lipid Storage Modulators (AID 1519; calls by dose curve); settings: Drosophila S3 cells, BODIPY lipid droplet/cell ratio, laser cytometry, cells loaded with oleic acid; for activity change, negative = inhibition: at 57.5 µM (top of the series)
Summary of the method: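 Cells seeded at 5,000 per well were treated with compounds over a concentration series and loaded with oleic acid (400 uM, as added). Lipid droplet fluorescence (488 nm excitation, 500-530 nm channel) was read by laser-scanning cytometry and normalized to 20 uM Triacsin C.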

[6] = target: Lysosomal acid glucosylceramidase (Homo sapiens) (UniProt P04062); experiment: Glucocerebrosidase-p2 (AID 348; in the data active means potency below about 10 µM; further: potency means the concentration at half of the fitted maximal effect); settings: purified GBA, blue fluorogenic substrate, 40 min
Summary of the method: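 Normal human glucocerebrosidase (0.2 nM) with blue fluorogenic substrate (80 uM final) in citrate/phosphate pH 5.9 with 10mM sodium taurocholate, 0.01% tween-20; 40 min RT, NaOH/glycine stop; fluorescence Ex 365/Em 440; AC50 from a titration from 0.6 nM upwards.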

[7] = AP1 Signaling Pathway (AID 357); settings: ME-180 AP-1-bla reporter, EGF-induced, beta-lactamase ratio, 5 h; at 7.69 µM (top of the series) unless noted; further: on the % scale 0 is the no-effect control and ±100 the full control effect
Summary of the method: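 ME-180 cells with beta-lactamase reporter under AP-1 response element, stimulated with EC50 EGF; compounds tested in titration series, 5 h at 37 °C. CCF4 substrate added 2.5 h at room temperature; 460/530 nm emission ratio gave %activity and AC50.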

[8] = target: Cytochrome P450 1A2 (Homo sapiens) (UniProt P05177); experiment: p450-cyp1a2 (AID 410; calls by dose curve; further: potency means the concentration at half of the fitted maximal effect;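 on activity change, negative = inhibition: -100% = full effect of reference inhibitor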)
Summary of the method: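 O-Demethylation of luciferin 6' methyl ether by human CYP1A2 is monitored as luciferase luminescence. Substrate sits at Km (100uM); enzyme is 20nM. Values are scaled to 57 uM furafylline as maximal inhibition.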

[9] = NFAT Signaling Pathway (AID 444); settings: Jurkat NFAT-bla M1, carbachol, beta-lactamase ratio, 5 h; at 7.69 µM (top of the series) unless noted;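 further: carbachol stimulus at about its EC50 of 1 µM final; on the % scale 0 is the no-effect control and ±100 the full control effect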
Summary of the method: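 Jurkat cells with NFAT-driven β-lactamase reporter and co-expressed M1 receptor, stimulated with carbachol (final 1 uM, ~EC50), compound titration, 5 h at 37 °C. CCF4 loaded 1 h at RT; 460/530 nm ratio gave %activity and AC50.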

[10] = Stat Signaling Pathway (AID 446); settings: ME-180 (cervical carcinoma) SIE beta-lactamase reporter, IL-6 stimulated, 5 h; at 7.69 µM (top of the series) unless noted;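 further: ME-180 cervical cancer cells given 40 pM IL-6 alongside compound; SIE-controlled beta-lactamase reporter measured as 460/530 nm FRET emission ratio; on the % scale 0 is the no-effect control and ±100 the full control effect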
Summary of the method: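 FRET read-out (405 nm excitation, 460/530 nm emission) of a beta-lactamase reporter under a STAT-inducible element in ME-180 cervical carcinoma cells. Cells with compound receive 40 pM IL-6 for 5 h. Values are normalised to AC90 stimulation and AC90 JAK-inhibitor controls.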

[11] = target: Glucocorticoid receptor (Homo sapiens) (UniProt P04150); experiment: GR-GFP Redistribution (AID 450;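 active means compounds whose dose series gives a full or clear partial fitted curve of increased nuclear translocation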; further: potency means the concentration at half of the fitted maximal effect); settings: U2OS GR-GFP nuclear translocation, laser cytometry, 2 h
[12] = target: Glucocorticoid receptor (Homo sapiens) (UniProt P04150); experiment: GR-EFC Redistribution (AID 451; calls by dose curve; further: potency means the concentration at half of the fitted maximal effect); settings: CHO-K1 GR-EFC translocation, beta-gal luminescence, 2 h
Summary of the method: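 CHO-K1 cells expressing nuclear EA and GR-ED fragments of b-gal; compounds titrated up to 46 uM final, 2 h at 37 C. GR nuclear translocation read as complemented b-gal luminescence after 1 h RT detection.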

[13] = target: Cytochrome P450 3A4 (Homo sapiens) (UniProt P08684); experiment: qHTS Assay for Activators of Cytochrome P450 3A4 (AID 885; active means well fitted curve in the direction sought with a large enough effect; an effect the other way counts as inactive or inconclusive; further: nearly all actives have a fitted effect of over 65% in size)
Summary of the method: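 Luminescent readout of luciferin formed from 25 uM Luciferin-PPXE (KM level) by 20 nM CYP3A4 in 200 mM KPO4, with 60 min NADPH-driven reaction at room temperature after 10 min compound exposure. Ketoconazole (57 uM) defined 100% inhibition.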

[14] = target: Cytochrome P450 2C19 (Homo sapiens) (UniProt P33261); experiment: qHTS Assay for Inhibitors and Substrates of Cytochrome P450 2C19 (AID 899; active means well fitted curve in the direction sought with a large enough effect; an effect the other way counts as inactive or inconclusive; further: nearly all actives have a fitted effect of over 60% in size; further: potency means the concentration at half of the fitted maximal effect)
Summary of the method: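 Luminescent read-out of luciferin formed from Luciferin-H EGE (10uM, equal to KM). Enzyme 5nM in 50mM KPO4; compound added, 10 min at 37C, then NADPH regenerating system for 60 min at 37C. Full inhibition defined by 57uM ketoconazole.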

[15] = target: 3',5'-cyclic-AMP phosphodiesterase 4B (Homo sapiens) (UniProt Q07343); experiment: qHTS Assay for Inhibitors of PDE-IV (AID 607; active means well fitted activation curve with a large enough effect in the main read-out, with a control signal flat, not every such curve was filed as active; further: % of control where 0% means no effect)
Summary of the method: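 Cell-based read-out of cAMP via a modified cyclic nucleotide-gated channel and membrane potential dye (535/590 nm) in HEK293 cells expressing PDE4 endogenously. Compounds tested up to 22.9 uM final; 100 uM RO 20-1724 reference.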

[16] = target: Ubiquitin carboxyl-terminal hydrolase 1 (Homo sapiens) (UniProt O94782); experiment: Inhibitors of USP1/UAF1: Pilot qHTS (AID 504865; active means well fitted curve in the direction sought with a large enough effect; an effect the other way counts as inactive or inconclusive;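 further: rhodamine fluorescence freed from ubiquitin-rhodamine substrate followed over time; top concentration of the series differs between compounds; on the % scale 0 is the no-effect control and ±100 the full control effect; nearly all actives have a fitted effect of over 35% in size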)
Summary of the method: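 In 50mM HEPES pH 7.8 containing 0.5mM EDTA, 1mM TCEP, 0.1 mg/ml BSA and 0.01% Tween-20, 1nM USP1/UAF1 is exposed to compound for 15 min, then Ub-Rho (150nM final) is added and fluorescence is read over time.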

[17] = measured here: cell count channel max response
[18] = measured here: lipid channel max response

Cytochrome P450 1A2 (Homo sapiens), sequence (P05177 whole entry, looked up): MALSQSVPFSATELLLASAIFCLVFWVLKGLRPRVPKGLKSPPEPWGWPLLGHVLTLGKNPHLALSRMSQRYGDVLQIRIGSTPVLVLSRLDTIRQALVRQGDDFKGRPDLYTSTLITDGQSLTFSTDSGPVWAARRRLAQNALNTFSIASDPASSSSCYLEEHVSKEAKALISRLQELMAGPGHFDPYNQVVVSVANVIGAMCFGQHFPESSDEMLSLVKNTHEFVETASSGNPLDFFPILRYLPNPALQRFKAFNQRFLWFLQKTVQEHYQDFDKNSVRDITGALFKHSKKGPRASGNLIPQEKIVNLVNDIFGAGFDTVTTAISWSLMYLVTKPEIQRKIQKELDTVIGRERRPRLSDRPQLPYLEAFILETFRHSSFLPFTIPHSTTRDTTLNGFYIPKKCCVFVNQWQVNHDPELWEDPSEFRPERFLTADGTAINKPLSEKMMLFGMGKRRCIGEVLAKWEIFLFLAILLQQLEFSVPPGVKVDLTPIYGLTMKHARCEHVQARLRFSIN
Glucocorticoid receptor (Homo sapiens), sequence (P04150 whole entry, looked up, the tested form may be a part): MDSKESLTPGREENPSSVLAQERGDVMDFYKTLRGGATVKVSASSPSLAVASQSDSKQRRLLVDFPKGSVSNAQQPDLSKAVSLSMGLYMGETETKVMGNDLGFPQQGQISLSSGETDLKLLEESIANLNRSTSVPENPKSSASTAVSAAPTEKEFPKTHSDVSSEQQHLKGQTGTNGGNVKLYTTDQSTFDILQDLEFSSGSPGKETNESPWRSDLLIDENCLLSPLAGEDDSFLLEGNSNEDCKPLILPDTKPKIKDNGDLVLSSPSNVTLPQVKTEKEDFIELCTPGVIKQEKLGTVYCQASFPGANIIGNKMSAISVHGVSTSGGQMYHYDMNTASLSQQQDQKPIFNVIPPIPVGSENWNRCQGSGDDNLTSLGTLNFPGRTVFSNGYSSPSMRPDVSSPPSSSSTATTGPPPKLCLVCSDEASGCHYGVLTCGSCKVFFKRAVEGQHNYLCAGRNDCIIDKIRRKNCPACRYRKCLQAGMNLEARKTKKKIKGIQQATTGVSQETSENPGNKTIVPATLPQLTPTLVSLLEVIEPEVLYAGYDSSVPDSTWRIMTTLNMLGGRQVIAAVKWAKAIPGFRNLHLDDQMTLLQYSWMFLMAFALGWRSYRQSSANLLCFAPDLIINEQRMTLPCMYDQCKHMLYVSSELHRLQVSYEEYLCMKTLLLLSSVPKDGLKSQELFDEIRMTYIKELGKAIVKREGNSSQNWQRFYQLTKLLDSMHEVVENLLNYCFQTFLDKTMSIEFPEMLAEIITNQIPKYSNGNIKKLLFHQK
Cytochrome P450 2C19 (Homo sapiens), sequence (P33261 whole entry, looked up): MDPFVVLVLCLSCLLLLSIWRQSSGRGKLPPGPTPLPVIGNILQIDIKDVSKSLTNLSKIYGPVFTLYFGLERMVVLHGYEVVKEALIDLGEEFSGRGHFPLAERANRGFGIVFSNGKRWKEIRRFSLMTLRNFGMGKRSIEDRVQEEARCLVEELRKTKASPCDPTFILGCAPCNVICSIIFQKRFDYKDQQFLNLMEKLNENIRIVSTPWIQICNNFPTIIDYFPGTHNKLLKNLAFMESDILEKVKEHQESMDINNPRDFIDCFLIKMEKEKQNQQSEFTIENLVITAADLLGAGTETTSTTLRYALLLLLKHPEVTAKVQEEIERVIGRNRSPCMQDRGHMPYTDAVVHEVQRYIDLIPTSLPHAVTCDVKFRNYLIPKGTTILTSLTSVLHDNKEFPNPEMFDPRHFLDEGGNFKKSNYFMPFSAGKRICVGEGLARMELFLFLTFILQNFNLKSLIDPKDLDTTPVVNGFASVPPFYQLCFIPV
Cytochrome P450 3A4 (Homo sapiens), sequence (P08684 whole entry, looked up): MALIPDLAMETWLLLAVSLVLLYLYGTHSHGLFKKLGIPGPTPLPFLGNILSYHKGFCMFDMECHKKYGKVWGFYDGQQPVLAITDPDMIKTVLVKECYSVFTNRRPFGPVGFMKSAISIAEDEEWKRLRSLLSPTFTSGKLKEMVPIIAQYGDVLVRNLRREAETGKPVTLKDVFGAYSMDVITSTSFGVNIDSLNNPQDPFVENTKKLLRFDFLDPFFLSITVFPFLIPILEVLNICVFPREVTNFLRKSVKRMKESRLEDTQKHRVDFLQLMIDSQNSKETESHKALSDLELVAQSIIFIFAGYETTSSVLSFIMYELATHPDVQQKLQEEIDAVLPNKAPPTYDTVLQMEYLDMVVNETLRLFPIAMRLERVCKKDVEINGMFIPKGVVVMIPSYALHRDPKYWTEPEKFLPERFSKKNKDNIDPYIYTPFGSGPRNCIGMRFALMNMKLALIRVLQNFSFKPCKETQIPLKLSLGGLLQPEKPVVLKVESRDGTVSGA
3',5'-cyclic-AMP phosphodiesterase 4B (Homo sapiens), sequence (Q07343 whole entry, looked up): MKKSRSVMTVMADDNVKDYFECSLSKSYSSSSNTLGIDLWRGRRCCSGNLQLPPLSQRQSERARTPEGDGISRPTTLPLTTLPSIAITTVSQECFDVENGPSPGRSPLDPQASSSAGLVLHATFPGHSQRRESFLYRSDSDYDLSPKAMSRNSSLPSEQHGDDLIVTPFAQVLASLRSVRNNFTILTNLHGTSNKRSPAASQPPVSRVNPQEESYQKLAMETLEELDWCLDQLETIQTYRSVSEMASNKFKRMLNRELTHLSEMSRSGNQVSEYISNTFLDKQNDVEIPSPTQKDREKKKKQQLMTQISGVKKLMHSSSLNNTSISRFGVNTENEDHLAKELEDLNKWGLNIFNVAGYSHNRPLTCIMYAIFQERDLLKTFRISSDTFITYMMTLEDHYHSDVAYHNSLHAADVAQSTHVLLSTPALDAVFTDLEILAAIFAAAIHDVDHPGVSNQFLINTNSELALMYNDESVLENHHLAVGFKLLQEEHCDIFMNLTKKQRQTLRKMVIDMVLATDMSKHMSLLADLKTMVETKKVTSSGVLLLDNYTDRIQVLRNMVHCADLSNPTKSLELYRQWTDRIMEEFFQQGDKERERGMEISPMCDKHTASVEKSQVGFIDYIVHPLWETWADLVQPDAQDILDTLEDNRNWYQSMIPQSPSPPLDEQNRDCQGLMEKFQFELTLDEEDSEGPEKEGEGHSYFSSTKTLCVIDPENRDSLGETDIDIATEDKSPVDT
Lysosomal acid glucosylceramidase (Homo sapiens), sequence (P04062 whole entry, looked up): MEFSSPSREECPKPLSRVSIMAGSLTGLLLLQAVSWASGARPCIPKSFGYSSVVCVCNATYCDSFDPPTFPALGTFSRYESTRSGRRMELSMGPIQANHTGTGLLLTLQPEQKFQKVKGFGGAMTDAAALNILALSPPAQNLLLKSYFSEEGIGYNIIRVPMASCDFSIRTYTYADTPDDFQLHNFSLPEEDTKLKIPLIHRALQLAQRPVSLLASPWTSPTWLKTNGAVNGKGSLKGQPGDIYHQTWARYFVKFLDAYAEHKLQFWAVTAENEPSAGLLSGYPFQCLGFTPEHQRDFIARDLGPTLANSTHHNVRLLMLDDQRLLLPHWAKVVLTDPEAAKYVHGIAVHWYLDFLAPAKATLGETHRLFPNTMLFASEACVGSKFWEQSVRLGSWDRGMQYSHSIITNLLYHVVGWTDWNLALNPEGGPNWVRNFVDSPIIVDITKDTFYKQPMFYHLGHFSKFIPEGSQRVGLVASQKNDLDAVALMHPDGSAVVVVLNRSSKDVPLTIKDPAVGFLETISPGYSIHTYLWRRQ
Ubiquitin carboxyl-terminal hydrolase 1 (Homo sapiens), sequence (O94782 whole entry, looked up): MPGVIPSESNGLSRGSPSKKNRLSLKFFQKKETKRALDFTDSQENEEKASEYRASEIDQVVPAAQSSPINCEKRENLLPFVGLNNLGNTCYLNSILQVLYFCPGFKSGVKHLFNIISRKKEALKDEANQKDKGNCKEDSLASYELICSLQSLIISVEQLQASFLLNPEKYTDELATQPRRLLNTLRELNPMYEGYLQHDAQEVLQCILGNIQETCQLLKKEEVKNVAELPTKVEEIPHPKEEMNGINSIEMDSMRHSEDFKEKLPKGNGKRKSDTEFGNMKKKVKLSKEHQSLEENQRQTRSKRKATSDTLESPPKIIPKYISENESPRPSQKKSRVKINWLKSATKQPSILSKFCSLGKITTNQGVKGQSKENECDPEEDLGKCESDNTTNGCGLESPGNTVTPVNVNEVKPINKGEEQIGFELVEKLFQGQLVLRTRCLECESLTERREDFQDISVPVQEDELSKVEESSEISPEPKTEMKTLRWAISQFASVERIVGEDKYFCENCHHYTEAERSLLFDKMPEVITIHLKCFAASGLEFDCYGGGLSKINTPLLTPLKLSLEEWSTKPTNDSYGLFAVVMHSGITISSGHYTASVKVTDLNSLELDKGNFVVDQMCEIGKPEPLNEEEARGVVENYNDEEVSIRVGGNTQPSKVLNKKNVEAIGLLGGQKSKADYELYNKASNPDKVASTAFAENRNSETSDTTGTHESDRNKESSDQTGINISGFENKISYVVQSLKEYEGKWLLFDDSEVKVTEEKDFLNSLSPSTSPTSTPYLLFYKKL

CC1=CC(=O)CC(C)(C)C1(O)/C=C/C(C)=C\C(=O)O (configuration not stated)
25.4% and 14.8%: max response [5, 18]
inactive: Potency [1] | Potency [2] | Potency [3] | outcome [4] | activity change, negative = inhibition [5] 8.24% and 1.12%
12.7% and 14.4%: max response [5, 17]

Cc1cccc(CNc2nc(-c3ccoc3)nc3ccccc23)c1
-2.26%: max response [5, 18]
inactive: Potency [6] > 11.4 µM | activity change, negative = inhibition [7] -0.544% | activity change, negative = inhibition [9] -3.51% | activity, negative = inhibition [10] -10.1% | Potency [11] > 46 µM | Potency [12] > 46 µM | Potency [1] | Potency [13] | Potency [3] | outcome [4] | activity change, negative = inhibition [5] 11.1%
active: Potency [8] 1.26 µM | Potency [2] 6.31 µM | Potency [14] 7.94 µM
-24.1%: max response [5, 17]

CC(=O)N1CCC2(CC1)CCN(c1ccncc1)CC2
-6.73%: max response [5, 17]
-6.95%: max response [5, 18]
inactive: Potency [6] > 11.4 µM | activity change, negative = inhibition [7] -3.43% | Potency [8] | activity change, negative = inhibition [9] -17.4% | activity, negative = inhibition [10] -6.23% | Potency [12] > 46 µM | Potency [1] | Potency [15] | activity change, negative = inhibition [5] -1.07%

Cc1ccccc1-c1nc(-n2ccnc2)c2ccccc2n1
-6.87%: max response [5, 17]
inactive: Potency [6] > 11.4 µM | activity change, negative = inhibition [7] -12.3% | activity change, negative = inhibition [9] -10.1% | activity, negative = inhibition [10] 0.874% | Potency [11] > 46 µM | Potency [12] > 46 µM | Potency [1] | Potency [13] | Potency [3] | outcome [4] | activity change, negative = inhibition [5] 5.99%
active: Potency [8] 0.316 µM | Potency [2] 0.398 µM | Potency [14] 5.01 µM
-2.77%: max response [5, 18]

CNc1nc(-c2ccccc2OC)nc2ccccc12
inactive: Potency [6] > 11.4 µM | activity change, negative = inhibition [7] 7.61% | activity change, negative = inhibition [9] -10.4% | activity, negative = inhibition [10] 17.7% | Potency [11] > 46 µM | Potency [12] > 46 µM | Potency [1] | Potency [15] | Potency [13] | Potency [14] | outcome [4] | activity change, negative = inhibition [5] 2.04% | Potency [16]
-7.86%: max response [5, 18]
active: Potency [8] 0.398 µM
-10.6%: max response [5, 17]

Cn1cccc1C(=O)N1CCC2(CC1)CN(Cc1cc(C(F)(F)F)cc(C(F)(F)F)c1)C2
-0.271%: max response [5, 17]
inactive: Potency [6] > 11.4 µM | activity change, negative = inhibition [7] -5.13% | activity change, negative = inhibition [9] 15.4% | activity, negative = inhibition [10] -14.1% | Potency [12] > 46 µM | Potency [1] | Potency [15] | activity change, negative = inhibition [5] -8.03%
active: Potency [8] 10 µM
-4.98%: max response [5, 18]
